# Several values for one entry are separate records, joined by “and”; a condition that tells them apart may be missing. Identical values can stand only once. This is part of a sample that, as a whole, favours compounds with a hit. Of some 83,000 tested, about 20% had one in any assay.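 Activity criterion: percent growth below 10, measured after cells in 96-well plates were exposed to a single compound concentration for 48 hours.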 Activity calls are given as the source filed them.
# How the values were obtained:
# Experiment in all cases: NCI-60 one-dose screen, 48 h (100 = growth as untreated, 0 = no growth, -100 = all killed)
# Conditions in all cases: 10 µM unless noted
# [1] = test system: SK-MEL-2 melanoma
# [2] = test system: EKVX NSCLC
# [3] = test system: SN12C renal
# [4] = test system: UO-31 renal
# [5] = test system: TK-10 renal
# [6] = test system: ACHN renal
# [7] = test system: CAKI-1 renal
# [8] = test system: HL-60(TB) leukemia
# [9] = test system: CCRF-CEM leukemia
# [10] = test system: A498 renal
SMILES,growth [1],growth [2],growth [3],growth [4],growth [5],growth [6],growth [7],growth [8],growth [9],growth [10]
COC[C@H]1OC(=O)c2coc3c2[C@@]1(C)C1=C(C3=O)[C@@H]2CCC(=O)[C@@]2(C)C[C@H]1OC(C)=O,17.3% (inactive),42.1% (inactive),43.3% (inactive),31.4% (inactive),38.8% (inactive),42.2% (inactive),32.2% (inactive),25.8% (inactive),46.6% (inactive),
CC(=O)Cc1ccc2c(c1)OCO2,112% (inactive),109% (inactive),101% (inactive),102% (inactive),110% (inactive),,96.9% (inactive),77.4% (inactive),108% (inactive),116% (inactive)
CN(C)c1ccc([N+](=O)[O-])c([N+](=O)[O-])c1,90% (inactive) and 103% (inactive),96% (inactive) and 96.2% (inactive),105% (inactive) and 97.7% (inactive),117% (inactive) and 84.7% (inactive),,98.1% (inactive) and 106% (inactive),-35% (active) and 87.6% (inactive),66.7% (inactive) and 88.1% (inactive),,109% (inactive)
O=C(O)c1ccc(=O)[nH]c1,85.4% (inactive) and 102% (inactive),111% (inactive) and 98.7% (inactive),88.4% (inactive) and 95.5% (inactive),92.2% (inactive) and 88% (inactive),,100% (inactive) and 106% (inactive),98.3% (inactive),109% (inactive) and 102% (inactive),,63.4% (inactive) and 107% (inactive)
CC12CCC3C(CCC4CC(O)CCC43C)C1CCC2=O (stereo unspecified),91.7% (inactive),73.4% (inactive),102% (inactive),94.1% (inactive),108% (inactive),109% (inactive),81.5% (inactive),92.3% (inactive),107% (inactive),
C[C@]12CCc3sc(Nc4ccc(OC(F)(F)F)cc4)nc3C1=CC[C@@H]1[C@@H]2CC[C@]2(C)C(=O)CC[C@@H]12,61.8% (inactive),78.4% (inactive),71.2% (inactive),54.3% (inactive),,71.6% (inactive),60.4% (inactive),44% (inactive),5.05% (active),75% (inactive)
CCC1CCC(=O)O1 (stereo unspecified),94.8% (inactive) and 114% (inactive),111% (inactive),108% (inactive) and 109% (inactive),85.5% (inactive) and 95% (inactive),105% (inactive) and 109% (inactive),,104% (inactive),78% (inactive) and 109% (inactive),116% (inactive),96.5% (inactive) and 98.6% (inactive)
O=C(O)c1cc([N+](=O)[O-])cc([N+](=O)[O-])c1,87.1% (inactive),104% (inactive),97.5% (inactive),92% (inactive),96.9% (inactive),105% (inactive),93.8% (inactive),,80.6% (inactive),
C/C=C(/C)C(=O)O[C@H]1CC[C@@]2(C)[C@@H]3CC[C@H]4[C@]5(O)C[C@H](O)[C@@]6(O)[C@@H](CN7C[C@@H](C)CC[C@H]7[C@@]6(C)O)[C@]5(O)C[C@@]42O[C@@]13O,0.648% (active),107% (inactive),115% (inactive),81% (inactive),125% (inactive),,103% (inactive),128% (inactive),106% (inactive),127% (inactive)
O=C(NCCCN1CC1)Nc1cccc2ccccc12,97.1% (inactive) and 97.9% (inactive),109% (inactive) and 103% (inactive),94.4% (inactive) and 97.5% (inactive),97.7% (inactive) and 83.7% (inactive),103% (inactive) and 93.3% (inactive),,95.8% (inactive) and 85.1% (inactive),107% (inactive),108% (inactive) and 86.3% (inactive),124% (inactive) and 86.9% (inactive)
CCCCCCCCCCCCCCCC[N+](C)(C)Cc1ccccc1,25.2% (inactive) and -69% (active),15.8% (inactive) and -27.6% (active),5.04% (active) and -76.7% (active),54.3% (inactive) and 51% (inactive),8.74% (active) and -73.5% (active),,84.4% (inactive) and 50.6% (inactive),-28.8% (active) and -47.8% (active),-22% (active) and -30.1% (active),36.2% (inactive) and 38.2% (inactive)
CO[C@@H]([CH2][Hg][O]C(=O)c1ccccc1)[C@@H]([CH2][Hg][O]C(=O)c1ccccc1)OC,105% (inactive),110% (inactive),98.2% (inactive),88.8% (inactive),128% (inactive),,94.3% (inactive),64.9% (inactive),-6.61% (active),
COc1cc2c(cc1OC)[C@@H]1C(=O)c3ccc4c(c3O[C@@H]1CO2)C[C@H](C(C)C)O4,91% (inactive),26.7% (inactive),86.9% (inactive),46.1% (inactive),70.3% (inactive),,45.1% (inactive),19% (inactive),42.6% (inactive),86.8% (inactive)
O=C(NC1=NCC[Se]1)c1ccccc1O,83% (inactive),73% (inactive),68.4% (inactive),17.8% (inactive),56.7% (inactive),,50.8% (inactive),58.8% (inactive),21.8% (inactive),88.5% (inactive)
CC[C@H](C)[C@H](NC(=O)[C@H]1CCCCN1C)C(=O)N(C)[C@H](C[C@@H](OC(C)=O)c1cccc(C(=O)N[C@@H](Cc2ccccc2)C[C@H](C)C(=O)OC)n1)C(C)C,22.1% (inactive),53.4% (inactive),29.8% (inactive),40.7% (inactive),34.4% (inactive),,25.4% (inactive),-42.9% (active),,
C[C@]12CC[C@H]3[C@@H](CC=C4c5nc(-c6ccc(Br)cc6)sc5CC[C@@]43C)[C@@H]1CC[C@@H]2O,101% (inactive),109% (inactive),91.4% (inactive),95.6% (inactive),110% (inactive),93.4% (inactive),85.4% (inactive),94.3% (inactive),96.1% (inactive),
CC1OC(=O)C(C(C)C)NC(=O)C(C(C)C)OC(=O)C(C(C)C)NC(=O)C(C)OC(=O)C(C(C)C)NC(=O)C(C(C)C)OC(=O)C(C(C)C)NC(=O)C(C)OC(=O)C(C(C)C)NC(=O)C(C(C)C)OC(=O)C(C(C)C)NC1=O (stereo unspecified),-22.4% (active),-23.9% (active),3.04% (active),6.58% (active),24.6% (inactive),,-5.02% (active),-44.6% (active),-20.1% (active),-53.2% (active)
Cn1cc(C(=O)C[n+]2ccccc2)c2ccccc21,104% (inactive),65.4% (inactive),101% (inactive),98% (inactive),115% (inactive),109% (inactive),99.5% (inactive),98.8% (inactive),96.6% (inactive),
CN1[C@@H](CC(=O)c2ccccc2)CCC[C@H]1CC(=O)c1ccccc1,42.8% (inactive),96.7% (inactive),96.6% (inactive),83.7% (inactive),,97.3% (inactive),101% (inactive),116% (inactive),111% (inactive),115% (inactive)
CN1CCN(c2ccc(Cl)cc2)CC1,18.1% (inactive),107% (inactive),90.7% (inactive),86.1% (inactive),102% (inactive),,24.1% (inactive),48.7% (inactive),87.3% (inactive),97% (inactive)
COc1ccc(O)c2c(=O)c3c(OC)cc4c(c3oc12)[C@@H]1C=CO[C@@H]1O4,6.45% (active),6.71% (active),73.1% (inactive),51.9% (inactive),36.8% (inactive),,35.9% (inactive),65.8% (inactive),92.6% (inactive),87% (inactive)
O=C(O)C1C(C(=O)O)C2(Cl)C(Cl)=C(Cl)C1(Cl)C2(Cl)Cl (stereo unspecified),108% (inactive) and 113% (inactive),90.4% (inactive) and 118% (inactive),103% (inactive) and 101% (inactive),73.1% (inactive) and 92.2% (inactive),116% (inactive) and 107% (inactive),,116% (inactive),95.1% (inactive),1.8% (active) and 114% (inactive),102% (inactive) and 101% (inactive)
C(=NC1CCCCC1)=NC1CCCCC1,92.8% (inactive) and 94.4% (inactive),41.3% (inactive),100% (inactive) and 82.2% (inactive),98% (inactive) and 76.9% (inactive),,97.5% (inactive),91.3% (inactive) and 88.7% (inactive),118% (inactive) and 46.3% (inactive),,104% (inactive) and 51.2% (inactive)
C[C@]12CC[C@H]3[C@@H](C[C@@H]4SC(Nc5cccc(F)c5)=N[C@@]45CC(=O)CC[C@]35C)[C@@H]1CCC2=O,21.8% (inactive),46.4% (inactive),28.5% (inactive),-26.9% (active),20.3% (inactive),,50.5% (inactive),8.58% (active),,22.9% (inactive)
O=[N+]([O-])c1ccc2scc3c4ccccc4nc-3c2c1,-63.2% (active),37.1% (inactive),-36% (active),-85.4% (active),-53.7% (active),-97.5% (active),-40.6% (active),1.24% (active),-12.3% (active),
N#CCC(=O)c1ccccc1,114% (inactive),99% (inactive),109% (inactive),79% (inactive),119% (inactive),106% (inactive),101% (inactive),98.4% (inactive),110% (inactive),

# From PubChem BioAssay (NCI)
